From PubChem BioAssay
HT1080NT lethal = kills 2HG-producing HT-1080-NT fibrosarcoma cells | Potency, µM (doses to about 46.1 µM), without a hit: top-dose activity, negative = less viability, actives largely listed as cytotoxic | 360,000 tested, 1.6% active | AID 686970 | HT-1080-NT fibrosarcoma viability, CellTiter-Glo ATP luminescence, 48 h;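 note: NT is the 2HG producing partner of a matched IDH1 knockdown line; potency is the fitted concentration of half-maximal effect; 0% = DMSO-treated cells and -100% = media-only wells without cells; nearly all actives have a fitted effect of over 55% in size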
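Read-out is CellTiter-Glo luminescence after 10 minutes at room temperature, following 48 hours' compound treatment of HT-1080-NT cells (750 cells/well, RPMI, 5% FBS, 37 degrees C).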
TDP1 cell noCPT = qHTS for Inhibitors of human tyrosyl-DNA phosphodiesterase 1 (TDP1): qHTS in cells in absence of CPT | DT40 Tdp1-/- hTDP1 cells, no CPT, ATP luminescence, 48 h | Potency, µM (highest dose often 46.2 µM), for inactives: at the top dose activity change, negative = growth inhibition, most hits filed as inhibitors | 420,000 tested, 15% active; note: potency is the fitted concentration of half-maximal effect; nearly all actives have a fitted effect of over 55% in size
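Growth of hTDP1-complemented DT40 Tdp1-knockout cells is measured by ATP luminescence after at least 48 hr compound exposure at 37 °C, with DMSO substituting for the 20 nM CPT used in the parallel screen.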
IL-1B inflam inh = inhibitors of inflammasome signaling (IL-1 beta secretion); THP-1 LPS/ATP IL-1B secretion, AlphaLISA, 16 h; hits give low values; activity change, % at 57.5 µM; 360,000 tested, 4.7% active; in the data active = activity change below about -50%; inconclusive = mostly about -30% to -49%
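THP-1 cells pretreated 1 hr with compounds (up to 57.5 uM final), then stimulated with LPS (250 ng/mL final) plus ATP (1.25 mM final); secreted IL-1B measured by AlphaLISA after 16 hr, decreased signal indicating inhibition.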
DT40 TDP1 CPT = DT40-hTDP1 cell growth loss with CPT; chicken DT40 Tdp1-/-;hTDP1 cells + 20 nM CPT, ATP luminescence, 48 h; 420,000 tested, 12% active; Potency, µM (doses to about 46.2 µM), without a hit: top-dose activity change, negative = growth inhibition, usual class: inhibitors; note: potency is the fitted concentration of half-maximal effect; nearly all actives have a fitted effect of over 55% in size
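Cell growth measured by CellTiter-Glo luminescence after a minimum 48 h, 37 C compound exposure with 20 nM CPT in Tdp1-knockout DT40 cells stably expressing hTDP1, seeded 400/well; qHTS titration format.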
HT1080 IDH1KD tx = toxicity to HT-1080 IDH1 knockdown cells (counter line); HT-1080 IDH1 knockdown viability, ATP luminescence, 48 h; Potency, µM (doses to about 46.1 µM), inactives show at the highest dose activity, negative = toxicity, most hits filed as cytotoxic; 360,000 tested, 2% active; AID 686971;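 note: potency is the fitted concentration of half-maximal effect; 0% = DMSO wells and -100% = cell-free medium wells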
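Luminescent ATP read-out (CellTiter-Glo, 10 min at room temperature) after 48 h compound exposure at 37 °C gave viability of IDH1-knockdown HT-1080 cells. Activity was normalised to DMSO and cell-free wells, then fitted as concentration-response curves.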
An asterisk follows results filed as active; ? = inconclusive; . = not tested or not shown; ! = a repeat was not active; [ ] = dose if it differs, or a comment. The list is not random: actives were taken first. Their share in the collection is about 19%. Unless noted, calls come from the whole dose curve; as a rule, active = well fitted curve in the direction sought with a large enough effect; inconclusive = small, poorly fitted or top-dose-only effect, or another doubt; inactive = no such curve, though single readings can be large; an effect the other way counts as inactive or inconclusive. Unless noted, % is set by controls: 0 for no effect and ±100 for the full control effect.

SMILES	HT1080NT lethal	TDP1 cell noCPT	IL-1B inflam inh	DT40 TDP1 CPT	HT1080 IDH1KD tx
Cc1ccc2n1Cc1cnnn1-c1ccccc1-2	-1%	?	12	?	1%
COc1ccc(P2(=O)Nc3ccccc3N2)cc1	-11%	?	7	15µM*	-20%
CC1CCCC(=O)CCC/C=C/c2cc(O)cc(O)c2C(=O)O1 (stereo not drawn)	.	-15%	.	3%	.
C[C@H]1COC(=O)[C@H](Cc2ccc(F)cc2)CC/C=C/C[C@@H](CC(=O)N(CCO)Cc2ccccc2)C(=O)N1	7%	18µM*	18	23µM*	8%
COc1cc(NC(=O)c2ccco2)ccc1NC(=O)c1ccccc1Cl	-9%	?	?	4%	-14%
Cc1cc(N2CCCCC2)nc2ccc(NC(=O)/C=C/c3ccc(OC(C)C)cc3)cc12	.	7.3µM*	.	9.2µM*	.
CCNC(=O)[C@H]1O[C@@H](n2cnc3c(N)ncnc32)[C@H](O)[C@@H]1O	7%	-1%	19	-7%	6%
COc1ccc2c(c1)C(NC(C)=O)CCc1cc(OC)c(OC)c(OC)c1-2 (stereo not drawn)	0.0058µM*	0.018µM*	30	0.0082µM*	?
O=C(CN1CC(c2ccccc2)CC1=O)Nc1ccc(F)cc1 (stereo not drawn)	11%	-15%	-23	2.9µM*	7%
CO[C@H]1C[C@H](O[C@H]2[C@H](C)O[C@@H](O[C@@H]3/C(C)=C/C[C@@H]4C[C@@H](C[C@]5(C=C[C@H](C)[C@@H](C6CCCCC6)O5)O4)OC(=O)[C@@H]4C=C(C)[C@@H](O)[C@H]5OC/C(=C\C=C\[C@@H]3C)[C@]54O)C[C@@H]2OC)O[C@@H](C)[C@@H]1O	.	4.7µM*	.	2.7µM*	.
Fc1ccc2c(c1)nnn2C1CCN(Cc2ccccc2)CC1	-3%	-14%	-16	-20%	0%
CCCCCSc1cc(OC)c(CCN)cc1OC	?	2.9µM*	-28	5.8µM*	?
C=C1C(=O)O[C@@H]2C[C@@H](C)[C@@H]3C=CC(=O)[C@@]3(C)[C@@H](OC(=O)CC(=O)O[C@H]3[C@@H]4C(=C)C(=O)O[C@@H]4C[C@@H](C)[C@@H]4C=CC(=O)[C@]43C)[C@H]12	?	0.073µM*	0	0.058µM*	0.23µM*
COc1ccc2c(c1)c(C(=O)O)c(C)n2CC(C)C	10%	-9%	19	-15%	2%
Fc1ccc(-c2nc3c(-c4ccc(F)cc4)cnn3cc2CCN2CCOCC2)cc1	-22%	?	-23	-18%	-28%
O=c1[nH]c(=O)n(Cc2ccco2)c(O)c1C=NCc1cccs1	-6%	-14%	-15	2%	6%
O=C(NC(=O)N1CCC2(CC1)OCCO2)c1ccc(Cl)cc1	19%	-4%	2	20%	20%
CCN1CCN(S(=O)(=O)c2ccc(Cl)c(C(=O)Nc3ccc(C(=O)N(CC)CC)cc3)c2)CC1	27%	?	13	15µM*	-11%
Cc1nonc1-c1nc(-c2nonc2N)n[nH]1	-3%	-2%	7	-6%	2%
C=CC(=O)OCCO	0%	-28%	-26	-27%	15%
O=c1oc(Cl)c(Cl)c2ccccc12	14%	2.9µM*	-70*	3.3µM*	-3%
N#CC(C#N)=Cc1ccc([N+](=O)[O-])c(O)c1	.	-9%[92.5 µM]	.	-5%[92.5 µM]	.
C[C@]12CC[C@H](O)C[C@H]1CC[C@@H]1[C@@H]2CC[C@]2(C)[C@@H](c3ccc(=O)oc3)C[C@H]3O[C@]132	.	15µM*	.	?	.
COc1cc2c(cc1OC)-c1c(OC)c(OC)c(C=O)c3c1[C@H](C2)N(C)CC3	.	?	.	-79%	.
CCN1CCN(C(=O)COc2ccc3oc4c(c3c2)CCCC4)CC1	-3%	21µM*	10	?	-22%
SMILES	HT1080NT lethal	TDP1 cell noCPT	IL-1B inflam inh	DT40 TDP1 CPT	HT1080 IDH1KD tx
Cc1nn(Cc2ccccc2)c(Cl)c1C(=O)NC1CCCc2ccccc21 (stereo not drawn)	2%	21µM*	3	?	10%
O=C(c1ccco1)N1CCC[C@@]2(CCN(Cc3ccncc3)C2)C1	.	-13%	.	-8%	.
CC(NCC#Cc1ccccc1)C(O)c1ccccc1 (stereo not drawn)	-6%	?	21	?	-4%
Cc1ccc(C)c(N2CCN(C(=O)C3CCCN(S(=O)(=O)c4cccc5nsnc45)C3)CC2)c1 (stereo not drawn)	.	7.3µM*	.	5.8µM*	.
Cc1[nH]ccc2c1[nH]c1cc(=O)ccc12	?	13µM*	-26	8.2µM*	?
Cc1nn(C(C)(C)C)c(C)c1/C=N/OC(=O)Nc1ccc(Cl)c(Cl)c1	-4%	16µM*	16	15µM*	-4%
CCCCN1CCC(O)(c2ccccc2)C(C(=O)c2ccccc2)C1 (stereo not drawn)	0%	2.9µM*	-11	2.9µM*	-2%
COc1ccc(S(=O)(=O)N2CCOCC2)cc1NC(=O)COC(=O)Cc1ccccc1	-4%	26%	-8	-1%	-1%
FC(F)(F)c1cccc(C2NCc3ccccc3-n3cccc32)c1 (stereo not drawn)	-30%	?	-88*	-21%	?
CCOC(=O)C1(c2ccccc2)CCN(CCC(=O)Nc2ccc(OC)cc2)CC1	-12%	?	-15	?	-9%
CN1CC=C(/C=C/c2ccc(-c3ccccc3)cc2)CC1	-17%	12µM*	?	15µM*	-13%
CCc1ccc(CNC(=O)C2CCN(C(=O)c3ccc(-n4c(C)cc5ccccc54)s3)CC2)cc1	.	18µM*	.	10µM*	.
Cc1ccc(CN2Cc3ccc(Br)cc3-n3nncc3C2)cc1	13%	?	-2	?	-11%
O=c1c2ccccc2nc(SCc2nc3ccccc3s2)n1Cc1ccco1	-7%	18µM*	17	13µM*	?
CCCCCn1c(=O)c(C(=O)NCc2ccco2)c(O)c2ccccc21	3%	16µM*	89	?	11%
